The values that follow come from PubChem BioAssay.

By viability is commonly meant a read-out of living cells in per cent, often relative to untreated cells. The inhibition is the relative decrease from the control value, in per cent.

Structures are written as SMILES. Inconclusive results are not listed. Active and inactive are the calls of the source.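 Rule for the calls, unless noted: active = viability at or below 27.92% in each of two runs, the all-compound median minus 4 SD; inconclusive = no clear call, values can overlap the other calls; inactive = the rest.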

Experiment [1] is described as follows: reducers of endogenous Her2 protein level, primary screen, SKBR3 breast tumor cells, AlphaScreen, ATP viability (AID 461;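 active = Her2 level under about 52% in both replicate screens, with viability over 70% of control, limit read from the data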;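 for Her2 level: lower value means less Her2 protein in the cells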;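 for viability: percent of carrier control wells set as 100% viability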). Conditions: 18-24 h, measured here: SKBR3 viability, ATP luminescence, at 10 µM. For orientation: In Alpha technology, singlet oxygen from a donor bead excites a nearby acceptor bead.
The target in experiment [2] is Receptor tyrosine-protein kinase erbB-2 (Homo sapiens) (UniProt P04626). The experiment is described as above. As to conditions: 18-24 h, at 10 µM, stronger effect = lower value.
Receptor tyrosine-protein kinase erbB-2 (Homo sapiens), sequence (P04626 whole entry, looked up): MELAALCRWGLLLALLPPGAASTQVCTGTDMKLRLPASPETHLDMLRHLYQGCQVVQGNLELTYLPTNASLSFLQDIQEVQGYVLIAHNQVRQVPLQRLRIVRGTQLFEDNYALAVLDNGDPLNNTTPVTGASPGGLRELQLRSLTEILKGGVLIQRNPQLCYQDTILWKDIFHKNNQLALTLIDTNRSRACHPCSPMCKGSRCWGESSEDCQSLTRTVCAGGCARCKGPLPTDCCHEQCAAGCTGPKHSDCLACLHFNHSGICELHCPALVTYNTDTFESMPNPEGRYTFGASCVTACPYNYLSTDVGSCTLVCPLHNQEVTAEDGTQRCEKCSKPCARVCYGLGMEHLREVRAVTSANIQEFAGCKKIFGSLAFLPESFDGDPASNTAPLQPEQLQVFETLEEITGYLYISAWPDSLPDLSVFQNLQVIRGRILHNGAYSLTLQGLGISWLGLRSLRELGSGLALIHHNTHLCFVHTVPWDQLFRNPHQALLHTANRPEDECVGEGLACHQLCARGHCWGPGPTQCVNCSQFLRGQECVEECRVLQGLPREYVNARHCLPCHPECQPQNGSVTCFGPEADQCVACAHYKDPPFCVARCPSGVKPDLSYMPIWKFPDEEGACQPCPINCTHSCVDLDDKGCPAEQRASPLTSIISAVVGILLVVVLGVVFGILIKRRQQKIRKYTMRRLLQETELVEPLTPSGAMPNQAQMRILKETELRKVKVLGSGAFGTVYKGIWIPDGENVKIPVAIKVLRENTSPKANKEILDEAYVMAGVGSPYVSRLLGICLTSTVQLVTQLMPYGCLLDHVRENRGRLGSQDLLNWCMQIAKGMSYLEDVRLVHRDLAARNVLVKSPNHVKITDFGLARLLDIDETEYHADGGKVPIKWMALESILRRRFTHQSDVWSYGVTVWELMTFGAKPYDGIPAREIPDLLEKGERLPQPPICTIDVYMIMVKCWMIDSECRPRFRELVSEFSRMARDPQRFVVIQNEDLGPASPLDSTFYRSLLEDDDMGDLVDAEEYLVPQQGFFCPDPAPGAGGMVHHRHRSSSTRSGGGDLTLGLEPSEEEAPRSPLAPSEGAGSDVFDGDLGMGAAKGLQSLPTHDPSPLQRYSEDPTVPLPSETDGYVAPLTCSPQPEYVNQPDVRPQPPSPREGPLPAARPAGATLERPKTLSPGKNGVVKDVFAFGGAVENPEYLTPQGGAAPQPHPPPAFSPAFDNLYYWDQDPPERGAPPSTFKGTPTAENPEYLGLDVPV
Experiment [3] in a line: SK-BR-3 cell growth inhibitors, pilot screen, 24 h, human (AID 572;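 active = viability at or below 10% of carrier control in both of two separate runs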;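 note: compound exposure lasted between 18 and 24 h rather than exactly 24 h; 100% = carrier-treated control wells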). As to conditions: SK-BR-3 viability, CellTiter-Glo luminescence, at 10 µM, stronger effect = lower value. A general note: ATP-based viability assays read luminescence as a measure of living cells.
A short description of experiment [4]: HUVEC growth inhibition – cell-based, human, primary screen (AID 575;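 active = viability at or below 30% in both replicate assays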;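 note: 100% = median of untreated cell wells with 0.1% DMSO on each plate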). Conditions: HUVEC proliferation, CellTiter-Glo luminescence, 72 h; at 10 µM; stronger effect = lower value.
Experiment [5] is described as follows: growth inhibitors of H69AR lung tumor, primary screen, human, duplicate replicates (AID 580;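 active = viability at or under a set limit in both replicates, limit being median viability minus 3 SD, cut at about 48% in these data, passing the limit was not always enough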;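 note: 100% = mean luminescence of untreated wells and 0% = no signal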). Conditions: H69AR lung tumor cells viability, ATP luminescence, 72 h; at 10 µM; stronger effect = lower value.
A short description of experiment [6]: reversal of MRP1-mediated doxorubicin resistance, pilot screen, H69AR cells, doxorubicin co-treatment (AID 601;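 active = viability loss from added drug above about 55%, and viability with drug at most 40%, in both replicates, limit read from the data, passing the limit was not always enough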). Conditions: CellTiter-Glo, 72 h, at 10 µM; for differential viability (reversal): stronger effect = higher value.
A short description of experiment [7]: 384-well plate pilot, post-Golgi transport modulator project, inhibition of yeast transport mutant growth (AID 636; in the data active = inhibition above about 31%). As to conditions: absorbance 615 nm, about 18 h, stronger effect = higher value.
Experiment [8] can be described thus: growth suppression of yeast trafficking mutant, preliminary HTS, modulators of trafficking downstream of Golgi apparatus project, 1536-format plate, OD 615 nm (AID 637; in the data active = inhibition above about 30%). As to conditions: yeast transport mutant growth, absorbance 615 nm, 18 h; stronger effect = higher value.
Experiment [9] can be described thus: OD615 S. cerevisiae growth inhibition, permissive medium, pilot counter-assay, permissive growth control for S. cerevisiae lifespan shortening project (AID 705;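 active = growth inhibition above 25% in both replicates, a cutoff set 3 SD above the mean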). Conditions: OD615, 24 h, at 10 µM, stronger effect = higher value.
Experiment [10] is described as follows: Restrictive medium S. cerevisiae growth inhibition, OD615, pilot screen of yeast lifespan reduction project, restrictive growth control (AID 706;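 active = growth inhibition above a set limit, 3 SD over mean compound inhibition, in both replicates, cut at about 43% in these data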;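 note: modified DeaD lifespan yeast strain shifted to restrictive glucose medium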). As to conditions: OD615, 48 h, at 10 µM, stronger effect = higher value.
The nature of experiment [11]: viability gain of MRP-1-high H69AR cells under doxorubicin, pilot screen, MRP-1 activator project, CellTiter-Glo, duplicate (AID 807;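 active = viability increase at or above a cutoff of the median across tested compounds plus 3 SD, cut at about 8.5% in these data, passing the limit was not always enough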;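 note: compound pretreatment 18-22 h then 72 h combined with doxorubicin; 0% = doxorubicin alone and 100% = vehicle without doxorubicin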). As to conditions: H69AR viability with doxorubicin, CellTiter-Glo luminescence; at 10 µM; stronger effect = higher value.
The nature of experiment [12]: growth suppression of beta-catenin knockout HCT116, pilot screen, human colon tumor cells (AID 823;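 active = cell viability at or below a set limit in both duplicate runs, the limit being the all-compound median minus 4 SD, cut at about 23% in these data, passing the limit was not always enough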;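 note: 0% = wells killed by 20 µM Hyamine and 100% = untreated DMSO cell wells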). As to conditions: CellTiter-Glo, 60 h, at 10 µM, stronger effect = lower value.
The nature of experiment [13]: growth suppression of PTEN-deleted HCT116, pilot screen, cell-based, HCT116 clonal line, CellTiter-Glo (AID 824).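 Note: 0% = 20 µM Hyamine control and 100% = vehicle cell control.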 As to conditions: 60 h, at 10 µM, stronger effect = lower value.
The nature of experiment [14]: inhibitors of the yeast RAM network, pilot screen, dse1pr::URA3 reporter, 5-FOA selection (AID 869;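 active = inhibition over a set limit, the all-compound mean plus 3 SD, in both replicate runs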;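 note: 0% = DMSO wells with no growth and 100% = 10 µM 1-NA-PP1 with full growth; RAM network block rescues cells from 5-FOA so hits raise OD615 growth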). Conditions: S. cerevisiae dse1pr::URA3 5-FOA growth, OD615, 2 d; at 10 µM; stronger effect = higher value; strain carries analog-sensitive mutant Cbk1 kinase.
Experiment [15] in a line: RAM signaling pathway blockade in yeast – S. cerevisiae, Pdr1DBD-CYC8 efflux-inhibited sensitized strain, primary screen (AID 1298;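 active = RAM network inhibition above 8.4% in each of two replicates, 3 SD over the compound average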;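 note: 0% = DMSO untreated cells without growth and 100% = 10 µM 1-NA-PP1 full growth; higher means more yeast growth rescued from 5-FOA killing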). Conditions: S. cerevisiae cbk1-as DSE1-URA3 strain, 5-FOA growth OD615, 2 d; at 50 µM; stronger effect = higher value.
Where [16] appears, read: H69AR cells + 2 uM doxorubicin, measured here: viability with 2 uM doxorubicin, stronger effect = lower value.
[17] abbreviates: H69AR cells, compound alone cytotoxicity.

Take `COC(=O)C(C#N)C(=C1C(=O)CC(C)(C)CC1=O)c1ccc(O)cc1` (stereo not given): the viability in experiment [1] is 90%; in [3], 90% (inactive); in [4], 96.5% (inactive); in experiment [5] it was 92% (inactive); in [6] (setting [16]) it was 95.6%; in experiment [6] (setting [17]), 92%. The viability in [12] was 97.5% (inactive); in experiment [13] it was 101% (inactive). Moreover, the Her2 level in [2] was 92.5% (inactive). In addition, in experiment [6] (H69AR cells + 2 uM doxorubicin), the differential viability (reversal) was -3.63% (inactive). Further, the inhibition in [7] was 0.9% (inactive); in experiment [8], -1.17% (inactive); in experiment [14], 1.16% (inactive). In addition, the growth inhibition was -1.85% (inactive) in experiment [9] and 0.91% (inactive) in experiment [10]. The viability increase in experiment [11] was 0.99% (inactive). For the same molecule, the RAM network inhibition in experiment [15] is 2.01% (inactive).

As for `CC1=C(C(=O)OC(C)C)C(c2cccc(F)c2)n2ncnc2N1` (stereo not given), the viability in experiment [1] is 103%; in [3], 103% (inactive); in [4], 101% (inactive); in [5], 90.7% (inactive); in experiment [6] (setting [16]) it was 91.7%; in experiment [6] (setting [17]) it was 90.7%. Moreover, the viability in [12] is 103% (inactive); in experiment [13], 100% (inactive). The Her2 level in [2] is 112% (inactive). For the same molecule, the differential viability (reversal) in experiment [6] (H69AR cells + 2 uM doxorubicin) was -1.02% (inactive). The inhibition in experiment [7] was 0.27% (inactive); in [8], 3.83% (inactive); in experiment [14], 1.74% (inactive). The growth inhibition in experiment [9] was -7.79% (inactive); in experiment [10] it was -4.85% (inactive). For the same molecule, in [11], the viability increase is 0.62% (inactive). In [15], the RAM network inhibition was 5.32% (inactive).

For the molecule `Cc1cccc(Cn2c(SCCN3CCCCC3)nc3c2c(=O)[nH]c(=O)n3C)c1`, the viability in experiment [1] is 75%; in [3] it was 75% (inactive); in [4], 75.6% (inactive); in [5] it was 73.7% (inactive); in experiment [6] (setting [16]), 79.8%; in [6] (setting [17]) it was 73.7%. For the same molecule, the viability in experiment [12] is 92.4% (inactive); in experiment [13] it was 83.1% (inactive). For the same molecule, the Her2 level in [2] was 96.5% (inactive). Also, in experiment [6] (H69AR cells + 2 uM doxorubicin), the differential viability (reversal) is -6.01% (inactive). Moreover, the inhibition in [7] was -1.73% (inactive); in experiment [8], 5.5% (inactive); in experiment [14], 2.78% (inactive). In addition, the growth inhibition in [9] was -16.1% (inactive); in [10], -11.3% (inactive). Further, in experiment [11], the viability increase is -2.89% (inactive). Moreover, the RAM network inhibition in [15] was 0.26% (inactive).

Consider `COc1cc(C(=O)Nc2cccc(-c3nncn3C)c2)cc(OC)c1OC`, for which the viability in experiment [1] was 102%; in experiment [3], 102% (inactive); in experiment [4], 101% (inactive); in experiment [5], 89% (inactive); in experiment [6] (setting [16]), 81.2%; in experiment [6] (setting [17]), 89%. In addition, the viability in [12] is 91.4% (inactive); in [13] it was 104% (inactive). Moreover, in experiment [2], the Her2 level is 110% (inactive). Also, the differential viability (reversal) in experiment [6] (H69AR cells + 2 uM doxorubicin) was 7.79% (inactive). Further, the inhibition is -2.31% (inactive) in [7], -5.5% (inactive) in experiment [8] and 0.045% (inactive) in [14]. Also, the values for the growth inhibition in [9] and in [10] were 2.38% (inactive) and 4.63% (inactive), respectively. For the same molecule, the viability increase in experiment [11] was -1.76% (inactive). Moreover, the RAM network inhibition in experiment [15] is 1.54% (inactive).

In the case of `CN1CCN(C(=O)c2ccc(CS(=O)(=O)c3c(Cl)cccc3Cl)o2)CC1`, the viability in experiment [1] is 98.5%; in experiment [3] it was 98.5% (inactive); in experiment [4], 97.4% (inactive); in experiment [5], 94.3% (inactive); in [6] (setting [16]), 85.8%; in experiment [6] (setting [17]) it was 94.3%. In addition, the viability in experiment [12] is 103% (inactive); in experiment [13], 96% (inactive). Further, the Her2 level in [2] was 88.5% (inactive). In experiment [6] (H69AR cells + 2 uM doxorubicin), the differential viability (reversal) is 8.46% (inactive). Moreover, the inhibition in [7] was -2% (inactive); in experiment [8], -2.46% (inactive); in experiment [14] it was 1.41% (inactive). Further, the growth inhibition in [9] was -7.05% (inactive); in experiment [10], -12% (inactive). For the same molecule, the viability increase in [11] is 0.72% (inactive). Also, the RAM network inhibition in experiment [15] is 0.22% (inactive).
